High-throughput results from PubChem BioAssay.
HT1080NT lethal – kills 2HG-producing HT-1080-NT fibrosarcoma cells; 1.6% of 360,000 active; Potency, µM (titrated, usually from 46.1 µM), for inactives: at the top dose activity, negative = less viability, hits mostly cytotoxic; AID 686970; HT-1080-NT fibrosarcoma viability, CellTiter-Glo ATP luminescence, 48 h;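 also: NT is the 2HG producing partner of a matched IDH1 knockdown line; potency is read from the fitted curve at half-maximal effect; 0% = DMSO-treated cells and -100% = media-only wells without cells; nearly all actives have a fitted effect of over 55% in size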
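Read-out is CellTiter-Glo luminescence after 10 minutes at room temperature, following 48 hours' compound treatment of HT-1080-NT cells (750 cells/well, RPMI, 5% FBS, 37 degrees C).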
HT1080 IDH1KD tx – kills HT-1080 cells with IDH1 knockdown | HT-1080 IDH1 knockdown viability, ATP luminescence, 48 h | Potency, µM (series often up to 46.1 µM), inactives show top-dose activity, negative = toxicity, hits mostly cytotoxic | 2% of 360,000 active;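 also: potency is read from the fitted curve at half-maximal effect; 0% = DMSO wells and -100% = cell-free medium wells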
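After a 2 h attachment period, IDH1KD HT-1080 cells took pin-transferred compound for 48 h at 37 °C; ATP-based luminescence after 10 min room-temperature reagent incubation reported viability.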
IL1B secr inh – inflammasome signaling inhibition, IL-1 beta readout. activity change, % at 57.5 µM. AID 743279. THP-1 LPS/ATP IL-1B secretion, AlphaLISA, 16 h; hits give low values. 4.7% of 360,000 active; in the data active = activity change below about -50%; inconclusive = mostly about -30% to -49%
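THP-1 cells pretreated 1 hr with compounds (up to 57.5 uM final), then stimulated with LPS (250 ng/mL final) plus ATP (1.25 mM final); secreted IL-1B measured by AlphaLISA after 16 hr, decreased signal indicating inhibition.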
DT40 TDP1 no CPT – qHTS for Inhibitors of human tyrosyl-DNA phosphodiesterase 1 (TDP1): qHTS in cells in absence of CPT; 15% of 420,000 active; AID 686978, 2013; DT40 Tdp1-/- hTDP1 cells, no CPT, ATP luminescence, 48 h; Potency, µM (top dose mostly 46.2 µM), for inactives: top-dose activity change, negative = growth inhibition, most hits filed as inhibitors; also: potency is read from the fitted curve at half-maximal effect; nearly all actives have a fitted effect of over 55% in size
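Compound effects on proliferation are scored in DT40 Tdp1-/-;hTDP1 cells in the absence of CPT. ATP levels (CellTiter-Glo luminescence) are recorded after a ≥48 hr, 37 °C incubation.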
DT40 TDP1 CPT – DT40-hTDP1 cell growth loss with CPT | chicken DT40 Tdp1-/-;hTDP1 cells + 20 nM CPT, ATP luminescence, 48 h | Potency, µM (titrated, usually from 46.2 µM), inactives show top-dose activity change, negative = growth inhibition, most hits filed as inhibitors | 12% of 420,000 active | AID 686979; also: potency is read from the fitted curve at half-maximal effect; nearly all actives have a fitted effect of over 55% in size
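Chicken DT40 Tdp1-/- cells complemented with human TDP1, 400 cells/well, exposed to compounds plus 20 nM camptothecin for at least 48 h at 37 C; viability read as ATP content by CellTiter-Glo luminescence.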
ELG1 DNA repair – blocks ELG1-dependent DNA repair in HEK293T cells; HEK293T ELG1-luciferase reporter, luminescence, 16 h; DNA damage induced by 5-fluorouridine; Potency, µM (doses to about 46.1 µM), without a hit: top-dose activity change, negative = inhibition, usual class: inhibitors; 2.3% of 330,000 active; AID 504467; also: potency is read from the fitted curve at half-maximal effect; nearly all actives have a fitted effect of over 55% in size
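Overnight (16 hr) co-exposure of 2,000 cells/well to 5-fluorouridine and compound at 37 °C preceded detection. Luciferase was quantified via ONE-Glo luminescence; loss of signal denotes inhibition.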
An asterisk follows results filed as active; u = inconclusive; x = no result given; [ ] = remark or other dose. Sampled rows, rich in hits. Any-hit rate of the full collection: about 19%. Unless noted, calls follow the shape of the dose curve; as a rule, active = well fitted curve in the direction sought with a large enough effect; inconclusive = small, poorly fitted or top-dose-only effect, or another doubt; inactive = no such curve, though single readings can be large; an effect the other way counts as inactive or inconclusive. Unless noted, % is scaled to controls: 0 for no effect and ±100 for the full control effect.

SMILES | HT1080NT lethal | HT1080 IDH1KD tx | IL1B secr inh | DT40 TDP1 no CPT | DT40 TDP1 CPT | ELG1 DNA repair
COc1ccc(S(=O)(=O)Nc2ccccc2-c2nnn(CC(=O)Nc3ccccc3OC)n2)cc1 | -2% | -2% | -1 | 8.2µM* | 6.5µM* | u
CC(C)(C)c1ccc(S(=O)(=O)N2CCC(c3nc4ccc(Cl)cc4[nH]3)CC2)cc1 | 1% | 3%[9.24 µM] | x | u | u | 21µM*
O=C(N/N=C/c1cc2c(cc1Cl)OCO2)c1cccc(Br)c1 | 4% | 0% | 0 | 16% | -13% | 0%
C/C(=N\Nc1nc(C)cc(-c2ccccc2)n1)c1ccccc1 | -28% | u | 3 | u | u | u
Cc1ccccc1NS(=O)(=O)c1ccc(C(=O)N2CCCC(C(F)(F)F)C2)cc1 (stereo not given) | -2% | -8% | -2 | 12µM* | u | -1%
COc1cc2c(cc1OC)n(CC(=O)c1ccc(F)cc1)c(=O)n1nc(CCn3nc(C)cc3C)nc21 | x | x | x | -17% | u | x
O=C(CCCN1C(=O)/C(=C/c2ccccc2)SC1=S)Nc1ccccc1O | u | u | -93* | u | u | 3%
CN(Cc1ccccc1)c1nc(N)c([N+](=O)[O-])c(NCc2ccccc2)n1 | u | u | -51* | u | u | -17%
CCOC(=O)C1CCN(C(c2ccc(SC)cc2)c2c(O)cc(C)n(Cc3ccco3)c2=O)CC1 (stereo not given) | x | x | x | -22% | -10% | x
Cc1cc(C)c2c(N)c(C(=O)NCc3ccco3)sc2n1 | 20% | 20% | -61* | u | 0% | 12%
CSc1nsc(SC)c1C(=O)N1CCN(S(=O)(=O)c2ccc(C)cc2)C1C (stereo not given) | -3% | 1% | 13 | 23µM* | u | u
CSc1ccc(C(=O)N2CCc3c(cnc(C)c3CNC(=O)c3cncs3)C2)cc1 | x | x | x | u | 0%[9.04 µM] | x
CN(Cc1c(C(=O)N/N=C/c2ccccc2O)nnn1-c1nonc1N)C1CCCCC1 | 12µM* | u | 146 | 6.5µM* | u | x
COc1ccccc1N(CC(=O)Nc1cccnc1)S(=O)(=O)c1ccccc1 | 0% | 17% | -4 | -7% | -15% | -2%
COc1ccc(NC(=S)N2CCC(C(=O)c3ccc(OC)cc3)CC2)cc1 | -15% | -24% | 7 | 16µM* | u | 23µM*
CCc1ccc(N/C(=N/c2nc(C)cc(C)n2)NC(C)=O)cc1 | 3% | -2% | -20 | u | u | u
Cc1cccc(NC(=O)COC(=O)c2nn(-c3ccccc3C(F)(F)F)cc2O)c1C | 0% | -1% | 16 | -26% | u | x
CC1CN(Cc2cc(=O)oc3cc(O)ccc23)CC(C)O1 (stereo not given) | 1% | -2% | 37 | 4% | 14% | 5%
CN(CC(=O)Nc1cccc(F)c1)C(=O)c1cc([N+](=O)[O-])ccc1N1CCOCC1 | 2% | 12% | -7 | -12% | -10% | -6%
COc1ccc(C(O)c2ncc(-c3ccc(Cl)cc3)[nH]2)cc1 (stereo not given) | -9% | -11% | -3 | -21% | u | x
COc1ccc(/C=C/C(=O)Nc2cc(C(F)(F)F)ccc2Cl)cc1OC | 4% | 6% | u | u | 29µM* | -25%
Cn1c(=O)c2c(nc(-c3ccccc3)n2C)n(Cc2ccccc2)c1=O | 18% | 20% | 4 | 21µM* | 16µM* | -19%
CC1OC(c2ccccc2)OC2COC(c3ccccc3)OC12 (stereo not given) | 15% | 18% | 8 | 11% | 16% | x
O=C(NCc1ccccc1)c1onc(CSc2ccccc2)c1C(=O)NCc1ccccc1 | 2% | 5% | -16 | u | 16µM* | x
Cc1c(C(=O)NCc2ccccc2CN2CCCC2)oc2ccc(F)cc12 | 8%[9.24 µM] | -18% | -1 | u | 21µM* | 1%
SMILES | HT1080NT lethal | HT1080 IDH1KD tx | IL1B secr inh | DT40 TDP1 no CPT | DT40 TDP1 CPT | ELG1 DNA repair
COc1ccc(C(CNC(=O)COc2ccc(C)c(C)c2)N2CCCCC2)cc1 (stereo not given) | -13% | -1% | 4 | u | 23µM* | -1%
COc1cccc(C(=O)NCc2ccc3c(c2)OCO3)c1OC | 8% | 2% | 6 | -6% | 15% | 14%
C[C@H](CO)N1C[C@H](C)[C@@H](CN(C)C(=O)NC2CCCCC2)Oc2ccc(NC(=O)Cc3ccccc3)cc2C1=O | 7% | 1% | -4 | -6% | -10% | 5%
COc1cccc(-c2c(-c3cc(OC)cc(OC)c3)n(C)c3ccc(-c4ccc5cc[nH]c5c4)cc23)c1 | -29% | -10% | 1 | u | 18µM* | 27%
CCN(CC(=O)NC1CCS(=O)(=O)C1)S(=O)(=O)c1ccc(C)c(C)c1 (stereo not given) | -1% | -1% | -2 | -24% | -1% | 16%
O=C(N/N=C\c1ccc[nH]1)C1COc2ccccc2O1 (stereo not given) | 5% | 9% | -18 | 0% | 6% | 6%
Cc1ccc(C(=O)N/N=C/c2ccc(-c3cccc(Cl)c3)o2)cn1 | 26µM* | u | -23 | 15µM* | 15µM* | u
Cc1cc(=O)c2c(O)cc(O)c(C)c2o1 | x | x | x | 21µM* | u | x
O=C(Nc1ccc(S(=O)(=O)N2CCCCC2)cc1)C1CC(=O)N(Cc2ccccc2)C1 (stereo not given) | -2% | -1% | 2 | -22% | -13% | -16%
O=C(CSc1nnc(NC(=O)c2c(F)cccc2F)s1)NCc1ccc(F)cc1 | -10% | -1% | -1 | 1% | -3% | 0%
CCOc1ccc(CCNC(=O)c2ccc3c(c2)N(Cc2ccc(C)cc2)CCS3)cc1 | x | x | x | u | 18µM* | x
CN(C)C(=O)Cn1c(SCC(=O)NCc2ccc3c(c2)OCO3)nc2ccccc21 | 2% | -1%[9.24 µM] | -1 | 5% | -1% | 2%
COc1ccc2cc(/C=N/O)c(Cl)nc2c1 | -16% | -9% | -16 | u | -15% | -2%
Cc1ccccc1N(CC(=O)N1CCN(Cc2ccccc2)CC1)S(C)(=O)=O | 0% | 2% | -8 | u | 0% | x
COc1cc(OC)cc(C(=O)Nc2ccc(NC(=O)c3ccco3)c(C)c2)c1 | u | 23µM* | -21 | u | u | u
COc1ccccc1/C=C1\SC(=S)N(CCC(=O)NCCc2ccc(O)cc2)C1=O | u | u | -82* | 16µM* | u | -5%
COc1ccc(CC2C(=O)NC(C)C(=O)N(C)C3Cc4ccc(cc4)Oc4cc(ccc4O)CC(C(=O)NC(C)C(=O)NC(C)C(=O)N2C)N(C)C3=O)cc1 (stereo not given) | 0.33µM* | 0.16µM* | -100* | 0.16µM* | 0.018µM* | x
